Measurements as given in PubChem BioAssay.
Results filed as inconclusive are left out. Activity calls are given as the source filed them.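 The calls were made as follows, unless noted: active = viability at or below 10% of carrier control in both of two separate runs; inconclusive = viability at or below 10% in only one of the two runs; inactive = the rest.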

Legend:
[1] = reducers of endogenous Her2 protein level, primary screen, SKBR3 breast tumor cells, AlphaScreen, ATP viability (AID 461;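 active = Her2 level under about 52% in both replicate screens, with viability over 70% of control, limit read from the data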;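 as to Her2 level: lower value means less Her2 protein in the cells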;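 as to viability: percent of carrier control wells set as 100% viability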); details: 18-24 h, measured here: SKBR3 viability, ATP luminescence, at 10 µM
[2] = target: Receptor tyrosine-protein kinase erbB-2 (Homo sapiens) (UniProt P04626); assay: as above; details: 18-24 h, at 10 µM, stronger effect = lower value
[3] = SK-BR-3 cell growth inhibitors, pilot screen, 24 h, human (AID 572); details: SK-BR-3 viability, CellTiter-Glo luminescence, at 10 µM, stronger effect = lower value;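 also: compound exposure lasted between 18 and 24 h rather than exactly 24 h; 100% = carrier-treated control wells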
[4] = HUVEC growth inhibition – cell-based, human, primary screen (AID 575;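 active = viability at or below 30% in both replicate assays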;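 also: 100% = median of untreated cell wells with 0.1% DMSO on each plate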); details: HUVEC proliferation, CellTiter-Glo luminescence, 72 h; at 10 µM; stronger effect = lower value
[5] = growth inhibitors of H69AR lung tumor, primary screen, human, duplicate replicates (AID 580;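 active = viability at or under a set limit in both replicates, limit being median viability minus 3 SD, cut at about 48% in these data, passing the limit was not always enough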;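 also: 100% = mean luminescence of untreated wells and 0% = no signal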); details: H69AR lung tumor cells viability, ATP luminescence, 72 h; at 10 µM; stronger effect = lower value
[6] = reversal of MRP1-mediated doxorubicin resistance, pilot screen, H69AR cells, doxorubicin co-treatment (AID 601;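 active = viability loss from added drug above about 55%, and viability with drug at most 40%, in both replicates, limit read from the data, passing the limit was not always enough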); details: CellTiter-Glo, 72 h, at 10 µM; for differential viability (reversal): stronger effect = higher value
[7] = 384-well plate pilot, post-Golgi transport modulator project, inhibition of yeast transport mutant growth (AID 636; in the data active = inhibition above about 31%); details: absorbance 615 nm, about 18 h, stronger effect = higher value
[8] = growth suppression of yeast trafficking mutant, preliminary HTS, modulators of trafficking downstream of Golgi apparatus project, 1536-format plate, OD 615 nm (AID 637; in the data active = inhibition above about 30%); details: yeast transport mutant growth, absorbance 615 nm, 18 h; stronger effect = higher value
[9] = OD615 S. cerevisiae growth inhibition, permissive medium, pilot counter-assay, permissive growth control for S. cerevisiae lifespan shortening project (AID 705;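 active = growth inhibition above 25% in both replicates, a cutoff set 3 SD above the mean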); details: OD615, 24 h, at 10 µM, stronger effect = higher value
[10] = Restrictive medium S. cerevisiae growth inhibition, OD615, pilot screen of yeast lifespan reduction project, restrictive growth control (AID 706;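 active = growth inhibition above a set limit, 3 SD over mean compound inhibition, in both replicates, cut at about 43% in these data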;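 also: modified DeaD lifespan yeast strain shifted to restrictive glucose medium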); details: OD615, 48 h, at 10 µM, stronger effect = higher value
[11] = viability gain of MRP-1-high H69AR cells under doxorubicin, pilot screen, MRP-1 activator project, CellTiter-Glo, duplicate (AID 807;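 active = viability increase at or above a cutoff of the median across tested compounds plus 3 SD, cut at about 8.5% in these data, passing the limit was not always enough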;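 also: compound pretreatment 18-22 h then 72 h combined with doxorubicin; 0% = doxorubicin alone and 100% = vehicle without doxorubicin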); details: H69AR viability with doxorubicin, CellTiter-Glo luminescence; at 10 µM; stronger effect = higher value
[12] = growth suppression of beta-catenin knockout HCT116, pilot screen, human colon tumor cells (AID 823;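 active = cell viability at or below a set limit in both duplicate runs, the limit being the all-compound median minus 4 SD, cut at about 23% in these data, passing the limit was not always enough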;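 also: 0% = wells killed by 20 µM Hyamine and 100% = untreated DMSO cell wells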); details: CellTiter-Glo, 60 h, at 10 µM, stronger effect = lower value
[13] = growth suppression of PTEN-deleted HCT116, pilot screen, cell-based, HCT116 clonal line, CellTiter-Glo (AID 824;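 active = viability at or below 27.92% in each of two runs, the all-compound median minus 4 SD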;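 also: 0% = 20 µM Hyamine control and 100% = vehicle cell control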); details: 60 h, at 10 µM, stronger effect = lower value
[14] = inhibitors of the yeast RAM network, pilot screen, dse1pr::URA3 reporter, 5-FOA selection (AID 869;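 active = inhibition over a set limit, the all-compound mean plus 3 SD, in both replicate runs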;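 also: 0% = DMSO wells with no growth and 100% = 10 µM 1-NA-PP1 with full growth; RAM network block rescues cells from 5-FOA so hits raise OD615 growth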); details: S. cerevisiae dse1pr::URA3 5-FOA growth, OD615, 2 d; at 10 µM; stronger effect = higher value; strain carries analog-sensitive mutant Cbk1 kinase
[15] = RAM signaling pathway blockade in yeast – S. cerevisiae, Pdr1DBD-CYC8 efflux-inhibited sensitized strain, primary screen (AID 1298;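 active = RAM network inhibition above 8.4% in each of two replicates, 3 SD over the compound average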;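 also: 0% = DMSO untreated cells without growth and 100% = 10 µM 1-NA-PP1 full growth; higher means more yeast growth rescued from 5-FOA killing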); details: S. cerevisiae cbk1-as DSE1-URA3 strain, 5-FOA growth OD615, 2 d; at 50 µM; stronger effect = higher value
[16] = H69AR cells + 2 uM doxorubicin, measured here: viability with 2 uM doxorubicin, stronger effect = lower value
[17] = H69AR cells, compound alone cytotoxicity

Receptor tyrosine-protein kinase erbB-2 (Homo sapiens), sequence (P04626 whole entry, looked up): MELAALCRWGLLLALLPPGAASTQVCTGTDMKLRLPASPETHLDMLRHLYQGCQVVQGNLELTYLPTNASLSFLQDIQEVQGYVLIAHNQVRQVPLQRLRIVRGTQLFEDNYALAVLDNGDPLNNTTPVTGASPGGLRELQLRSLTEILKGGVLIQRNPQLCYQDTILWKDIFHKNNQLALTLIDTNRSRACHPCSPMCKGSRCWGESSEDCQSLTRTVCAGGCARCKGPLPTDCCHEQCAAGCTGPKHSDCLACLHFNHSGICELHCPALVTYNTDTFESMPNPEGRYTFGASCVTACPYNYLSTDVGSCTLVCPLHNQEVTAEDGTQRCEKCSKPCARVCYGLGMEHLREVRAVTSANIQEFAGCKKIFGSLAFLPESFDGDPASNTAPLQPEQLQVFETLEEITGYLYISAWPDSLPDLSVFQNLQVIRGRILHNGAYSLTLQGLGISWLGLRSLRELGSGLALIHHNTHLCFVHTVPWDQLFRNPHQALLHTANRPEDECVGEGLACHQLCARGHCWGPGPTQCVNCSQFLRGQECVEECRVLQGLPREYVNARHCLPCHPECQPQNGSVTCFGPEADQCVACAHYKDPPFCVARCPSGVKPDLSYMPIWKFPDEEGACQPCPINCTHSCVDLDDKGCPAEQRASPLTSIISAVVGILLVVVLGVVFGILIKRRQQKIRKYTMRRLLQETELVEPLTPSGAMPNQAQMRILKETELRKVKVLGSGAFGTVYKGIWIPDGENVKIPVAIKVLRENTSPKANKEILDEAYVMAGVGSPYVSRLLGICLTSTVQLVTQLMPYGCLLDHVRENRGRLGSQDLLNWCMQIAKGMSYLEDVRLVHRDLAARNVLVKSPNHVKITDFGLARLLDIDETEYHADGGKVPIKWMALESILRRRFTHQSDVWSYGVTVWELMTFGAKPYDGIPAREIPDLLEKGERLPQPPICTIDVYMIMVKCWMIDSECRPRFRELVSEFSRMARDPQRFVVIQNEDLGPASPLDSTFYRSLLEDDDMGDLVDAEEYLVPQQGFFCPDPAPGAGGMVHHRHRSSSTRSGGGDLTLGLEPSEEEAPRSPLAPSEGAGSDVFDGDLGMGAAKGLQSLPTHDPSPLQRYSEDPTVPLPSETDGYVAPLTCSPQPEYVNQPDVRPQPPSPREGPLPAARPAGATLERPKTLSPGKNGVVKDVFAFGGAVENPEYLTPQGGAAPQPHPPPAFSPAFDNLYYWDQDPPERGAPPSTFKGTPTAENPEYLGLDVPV

O=C(O)C1CC=CCC1C(=O)Nc1cccc(F)c1 (stereo not given)
viability [1]: 94% | Her2 level [2]: 94% (inactive) | viability [3]: 94% (inactive) | viability [4]: 88.1% (inactive) | viability [5]: 87.1% (inactive) | differential viability (reversal) ([6]; H69AR cells + 2 uM doxorubicin): -1.18% (inactive) | viability [6, 16]: 88.3% | viability [6, 17]: 87.1% | inhibition [7]: -2.99% (inactive) | inhibition [8]: -5.17% (inactive) | growth inhibition [9]: -1.99% (inactive) | growth inhibition [10]: -0.35% (inactive) | viability increase [11]: -0.78% (inactive) | viability [12]: 102% (inactive) | viability [13]: 100% (inactive) | inhibition [14]: 1.86% (inactive) | RAM network inhibition [15]: 1.15% (inactive)

CC1(C)Oc2ccc3ccc(=O)oc3c2C(N2CCCCC2)C1O (stereo not given)
viability [1]: 103% | Her2 level [2]: 94% (inactive) | viability [3]: 103% (inactive) | viability [4]: 89.6% (inactive) | viability [5]: 92.6% (inactive) | differential viability (reversal) ([6]; H69AR cells + 2 uM doxorubicin): 7.25% (inactive) | viability [6, 16]: 85.3% | viability [6, 17]: 92.6% | inhibition [7]: -0.52% (inactive) | inhibition [8]: -4.33% (inactive) | growth inhibition [9]: -4.78% (inactive) | growth inhibition [10]: -7.54% (inactive) | viability increase [11]: -2.43% (inactive) | viability [12]: 101% (inactive) | viability [13]: 98.2% (inactive) | inhibition [14]: 1.49% (inactive) | RAM network inhibition [15]: 2.29% (inactive)

CCOc1ccc(N(CC(=O)OC)S(=O)(=O)c2ccc(OC)c(OC)c2)cc1
viability [1]: 108% | Her2 level [2]: 122% (inactive) | viability [3]: 108% (inactive) | viability [4]: 87.2% (inactive) | viability [5]: 106% (inactive) | differential viability (reversal) ([6]; H69AR cells + 2 uM doxorubicin): 6.15% (inactive) | viability [6, 16]: 99.4% | viability [6, 17]: 106% | inhibition [7]: 3.12% (inactive) | inhibition [8]: -4.83% (inactive) | growth inhibition [9]: -11.6% (inactive) | growth inhibition [10]: -4.04% (inactive) | viability increase [11]: -0.96% (inactive) | viability [12]: 99.9% (inactive) | viability [13]: 106% (inactive) | inhibition [14]: 0.39% (inactive) | RAM network inhibition [15]: 2.44% (inactive)

Cc1ccc(-c2cc(C(=O)Nc3cc(C)on3)c3ccccc3n2)c(C)c1
viability [1]: 77.5% | Her2 level [2]: 99.5% (inactive) | viability [3]: 77.5% (inactive) | viability [4]: 96% (inactive) | viability [5]: 84.7% (inactive) | differential viability (reversal) ([6]; H69AR cells + 2 uM doxorubicin): -5.17% (inactive) | viability [6, 16]: 89.9% | viability [6, 17]: 84.7% | inhibition [7]: -4.67% (inactive) | inhibition [8]: 3.67% (inactive) | growth inhibition [9]: -8.89% (inactive) | growth inhibition [10]: -8.38% (inactive) | viability increase [11]: -0.76% (inactive) | viability [12]: 87.4% (inactive) | viability [13]: 82.4% (inactive) | inhibition [14]: 1.68% (inactive) | RAM network inhibition [15]: 7.01% (inactive)

Cc1cc(C)nc(NC(=O)c2cnc3sccn3c2=O)n1
viability [1]: 106% | Her2 level [2]: 88.5% (inactive) | viability [3]: 106% (inactive) | viability [4]: 90.5% (inactive) | viability [5]: 96.5% (inactive) | differential viability (reversal) ([6]; H69AR cells + 2 uM doxorubicin): -8.39% (inactive) | viability [6, 16]: 105% | viability [6, 17]: 96.5% | inhibition [7]: -4.67% (inactive) | inhibition [8]: 4.5% (inactive) | growth inhibition [9]: -12.5% (inactive) | growth inhibition [10]: -10.7% (inactive) | viability increase [11]: -1.3% (inactive) | viability [12]: 97.7% (inactive) | viability [13]: 98.3% (inactive) | inhibition [14]: 0.9% (inactive) | RAM network inhibition [15]: 0.52% (inactive)

COc1ccc(-c2nc3c(c(SCC(=O)N4CCOCC4)n2)COC(C)(C)C3)cc1
viability [1]: 111% | Her2 level [2]: 113% (inactive) | viability [3]: 111% (inactive) | viability [4]: 85.5% (inactive) | viability [5]: 89.2% (inactive) | differential viability (reversal) ([6]; H69AR cells + 2 uM doxorubicin): -2.95% (inactive) | viability [6, 16]: 92.1% | viability [6, 17]: 89.2% | inhibition [7]: -2% (inactive) | inhibition [8]: 13.8% (inactive) | growth inhibition [9]: 2.8% (inactive) | growth inhibition [10]: -4.27% (inactive) | viability increase [11]: -1.69% (inactive) | viability [12]: 101% (inactive) | viability [13]: 103% (inactive) | inhibition [14]: 0.94% (inactive) | RAM network inhibition [15]: 2.02% (inactive)

COCCCN1C(=O)C(=O)/C(=C(/O)c2ccc(OCC(C)C)cc2C)C1c1cccnc1 (stereo not given)
viability [1]: 109% | Her2 level [2]: 110% (inactive) | viability [3]: 109% (inactive) | viability [4]: 104% (inactive) | viability [5]: 98.1% (inactive) | differential viability (reversal) ([6]; H69AR cells + 2 uM doxorubicin): 1.47% (inactive) | viability [6, 16]: 96.6% | viability [6, 17]: 98.1% | inhibition [7]: -2.21% (inactive) | inhibition [8]: -2.67% (inactive) | growth inhibition [9]: -1.21% (inactive) | growth inhibition [10]: 15.7% (inactive) | viability increase [11]: 0.13% (inactive) | viability [12]: 106% (inactive) | viability [13]: 95.6% (inactive) | inhibition [14]: 0.48% (inactive) | RAM network inhibition [15]: 2.11% (inactive)

COc1ccc(C(=O)NCc2nnc(SC)n2C2CCCCC2)cc1
viability [1]: 104% | Her2 level [2]: 91% (inactive) | viability [3]: 104% (inactive) | viability [4]: 81.2% (inactive) | viability [5]: 92% (inactive) | differential viability (reversal) ([6]; H69AR cells + 2 uM doxorubicin): 9.5% (inactive) | viability [6, 16]: 82.5% | viability [6, 17]: 92% | inhibition [7]: -3.33% (inactive) | inhibition [8]: -3.44% (inactive) | growth inhibition [9]: -4.53% (inactive) | growth inhibition [10]: 3.39% (inactive) | viability increase [11]: -1.51% (inactive) | viability [12]: 99.8% (inactive) | viability [13]: 96.4% (inactive) | inhibition [14]: 1.08% (inactive) | RAM network inhibition [15]: 2.76% (inactive)

CCN(CCNC(=O)C1CCN(S(=O)(=O)c2cccc3cccnc23)CC1)c1ccccc1
viability [1]: 87% | Her2 level [2]: 84.5% (inactive) | viability [3]: 87% (inactive) | viability [4]: 79.7% (inactive) | viability [5]: 98.3% (inactive) | differential viability (reversal) ([6]; H69AR cells + 2 uM doxorubicin): -2.15% (inactive) | viability [6, 16]: 100% | viability [6, 17]: 98.3% | inhibition [7]: -1.33% (inactive) | inhibition [8]: 20.5% (inactive) | growth inhibition [9]: -5.29% (inactive) | growth inhibition [10]: 8.53% (inactive) | viability increase [11]: 1.51% (inactive) | viability [12]: 94.4% (inactive) | viability [13]: 82.9% (inactive) | inhibition [14]: 0.21% (inactive) | RAM network inhibition [15]: 5.91% (inactive)

Cc1nnc(SCC(=O)NCc2ccccc2)s1
viability [1]: 97.5% | Her2 level [2]: 110% (inactive) | viability [3]: 97.5% (inactive) | viability [4]: 81.2% (inactive) | viability [5]: 101% (inactive) | differential viability (reversal) ([6]; H69AR cells + 2 uM doxorubicin): 1.61% (inactive) | viability [6, 16]: 99.3% | viability [6, 17]: 101% | inhibition [7]: -1.43% (inactive) | inhibition [8]: -2% (inactive) | growth inhibition [9]: -11.3% (inactive) | growth inhibition [10]: -11.3% (inactive) | viability increase [11]: -1.46% (inactive) | viability [12]: 101% (inactive) | viability [13]: 102% (inactive) | inhibition [14]: 0.99% (inactive) | RAM network inhibition [15]: 4.69% (inactive)
